The supplement of paper PMC10849652
The full data set covers some 8,800 targets. This sample favours those with a hit. About 0.5% of all pairs of compound and target were hits.

Compound: C[C@H](Nc1ncnc2nc[nH]c12)c1cc2cccc(Cl)c2c(=O)n1-c1ccccc1 [duvelisib]
Assay: log2 fold change, soluble protein after heating vs DMSO (PISA); higher = thermal stabilisation; K562 lysate, 10 uM; active = over 0.2 and 3.5 SD of the protein, either way, in both replicates (recomputed)
Summary of the method: (§1)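 To prepare the extract, K562 pellets were dounce-homogenised in PBS pH 7.4 with 1 mM MgCl2, giving crude material at 1 mg/mL protein. This was treated with 10 μM compound for 30 min, then heated in aliquots for 3 min over 48°C-58°C before pooling and addition of NP-40 to 0.5% at 4°C. Centrifugation at 21,000xg for 90 min left soluble protein in the supernatant, which TMTpro 16plex LC-MS/MS quantified with equalised channel sums. Results are log-two fold changes in thermal stability compared with solvent controls, from duplicates.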

Sequence of UniProt P35611 (P35611 whole entry, looked up): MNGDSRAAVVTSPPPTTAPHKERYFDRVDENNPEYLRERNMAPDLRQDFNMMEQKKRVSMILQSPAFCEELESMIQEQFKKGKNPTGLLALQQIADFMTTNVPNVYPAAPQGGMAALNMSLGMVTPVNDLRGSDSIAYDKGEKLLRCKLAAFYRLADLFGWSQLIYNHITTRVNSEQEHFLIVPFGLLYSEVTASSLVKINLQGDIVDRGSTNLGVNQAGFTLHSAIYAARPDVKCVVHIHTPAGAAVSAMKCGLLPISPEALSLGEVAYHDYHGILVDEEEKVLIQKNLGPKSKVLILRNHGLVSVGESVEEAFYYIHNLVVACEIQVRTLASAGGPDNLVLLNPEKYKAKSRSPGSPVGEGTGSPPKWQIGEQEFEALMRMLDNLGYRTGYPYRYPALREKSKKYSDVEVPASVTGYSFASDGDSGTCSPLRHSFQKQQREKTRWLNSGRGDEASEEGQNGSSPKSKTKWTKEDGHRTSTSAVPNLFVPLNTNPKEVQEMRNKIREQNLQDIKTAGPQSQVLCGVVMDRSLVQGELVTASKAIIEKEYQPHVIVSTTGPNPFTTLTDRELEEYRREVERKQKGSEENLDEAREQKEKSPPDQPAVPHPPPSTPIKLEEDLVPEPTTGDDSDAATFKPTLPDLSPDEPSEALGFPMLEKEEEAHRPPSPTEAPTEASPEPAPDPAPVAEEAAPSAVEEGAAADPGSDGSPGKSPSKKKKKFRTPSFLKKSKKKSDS
Sequence of UniProt P30838 (P30838 whole entry, looked up): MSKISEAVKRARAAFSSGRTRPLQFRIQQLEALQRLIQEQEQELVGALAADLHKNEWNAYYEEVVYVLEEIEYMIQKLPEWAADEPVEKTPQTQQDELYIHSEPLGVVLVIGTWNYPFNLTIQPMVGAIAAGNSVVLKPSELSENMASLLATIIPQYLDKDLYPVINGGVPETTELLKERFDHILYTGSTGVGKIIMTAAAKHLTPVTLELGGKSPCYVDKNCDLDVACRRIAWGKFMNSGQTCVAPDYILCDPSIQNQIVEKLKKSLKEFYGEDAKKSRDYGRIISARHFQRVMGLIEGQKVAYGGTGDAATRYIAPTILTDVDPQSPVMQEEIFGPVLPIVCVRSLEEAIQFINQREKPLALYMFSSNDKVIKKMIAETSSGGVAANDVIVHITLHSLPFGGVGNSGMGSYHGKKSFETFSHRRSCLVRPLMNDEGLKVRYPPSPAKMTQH
Sequence of UniProt Q6AI12 (Q6AI12 whole entry, looked up): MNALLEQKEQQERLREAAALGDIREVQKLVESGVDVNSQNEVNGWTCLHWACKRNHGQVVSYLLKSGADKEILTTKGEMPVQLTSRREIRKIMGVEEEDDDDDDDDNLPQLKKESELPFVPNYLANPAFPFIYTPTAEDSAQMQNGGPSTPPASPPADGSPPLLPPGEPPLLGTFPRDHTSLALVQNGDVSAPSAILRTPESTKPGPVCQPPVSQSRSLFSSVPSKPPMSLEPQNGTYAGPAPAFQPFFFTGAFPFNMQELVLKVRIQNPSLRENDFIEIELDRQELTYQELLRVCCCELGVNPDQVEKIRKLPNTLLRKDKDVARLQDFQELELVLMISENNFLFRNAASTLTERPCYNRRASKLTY
Sequence of UniProt O15440 (O15440 whole entry, looked up): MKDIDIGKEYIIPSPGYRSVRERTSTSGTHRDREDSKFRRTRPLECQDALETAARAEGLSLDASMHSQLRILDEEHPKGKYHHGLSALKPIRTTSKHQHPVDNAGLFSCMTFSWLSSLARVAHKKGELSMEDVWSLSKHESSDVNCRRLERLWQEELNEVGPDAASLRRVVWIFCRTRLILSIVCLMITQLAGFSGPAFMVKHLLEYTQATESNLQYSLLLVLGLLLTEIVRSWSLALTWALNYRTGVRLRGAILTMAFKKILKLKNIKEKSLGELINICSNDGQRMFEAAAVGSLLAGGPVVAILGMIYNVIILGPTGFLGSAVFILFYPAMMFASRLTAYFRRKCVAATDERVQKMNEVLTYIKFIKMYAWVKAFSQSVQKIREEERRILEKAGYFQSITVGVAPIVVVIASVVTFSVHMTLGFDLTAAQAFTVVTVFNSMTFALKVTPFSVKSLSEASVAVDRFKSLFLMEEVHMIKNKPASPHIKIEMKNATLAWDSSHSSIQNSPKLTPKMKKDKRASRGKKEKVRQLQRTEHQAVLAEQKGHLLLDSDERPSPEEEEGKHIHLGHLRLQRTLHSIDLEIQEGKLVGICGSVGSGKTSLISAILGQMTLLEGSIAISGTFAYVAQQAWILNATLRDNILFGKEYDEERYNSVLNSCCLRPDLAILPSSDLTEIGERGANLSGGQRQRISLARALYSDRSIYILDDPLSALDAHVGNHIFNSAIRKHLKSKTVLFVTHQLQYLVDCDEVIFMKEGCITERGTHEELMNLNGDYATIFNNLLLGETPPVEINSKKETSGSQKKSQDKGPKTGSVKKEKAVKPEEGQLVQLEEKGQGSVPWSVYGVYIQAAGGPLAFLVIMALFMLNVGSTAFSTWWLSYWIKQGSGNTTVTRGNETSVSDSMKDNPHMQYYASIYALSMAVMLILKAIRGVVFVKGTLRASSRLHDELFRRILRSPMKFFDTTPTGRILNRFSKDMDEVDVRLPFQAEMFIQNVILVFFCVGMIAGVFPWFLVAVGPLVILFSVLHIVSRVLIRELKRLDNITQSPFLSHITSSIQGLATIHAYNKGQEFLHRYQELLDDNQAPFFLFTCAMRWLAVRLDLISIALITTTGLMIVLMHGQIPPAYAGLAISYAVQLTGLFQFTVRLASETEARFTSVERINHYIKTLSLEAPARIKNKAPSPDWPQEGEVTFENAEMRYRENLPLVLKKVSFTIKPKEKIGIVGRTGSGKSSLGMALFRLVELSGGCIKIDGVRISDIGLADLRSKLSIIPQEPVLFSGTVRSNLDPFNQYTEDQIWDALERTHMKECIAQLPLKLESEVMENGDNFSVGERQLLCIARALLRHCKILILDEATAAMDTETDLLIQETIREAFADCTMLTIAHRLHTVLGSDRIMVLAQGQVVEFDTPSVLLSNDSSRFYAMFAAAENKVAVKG
Sequence of UniProt P78536 (P78536 whole entry, looked up): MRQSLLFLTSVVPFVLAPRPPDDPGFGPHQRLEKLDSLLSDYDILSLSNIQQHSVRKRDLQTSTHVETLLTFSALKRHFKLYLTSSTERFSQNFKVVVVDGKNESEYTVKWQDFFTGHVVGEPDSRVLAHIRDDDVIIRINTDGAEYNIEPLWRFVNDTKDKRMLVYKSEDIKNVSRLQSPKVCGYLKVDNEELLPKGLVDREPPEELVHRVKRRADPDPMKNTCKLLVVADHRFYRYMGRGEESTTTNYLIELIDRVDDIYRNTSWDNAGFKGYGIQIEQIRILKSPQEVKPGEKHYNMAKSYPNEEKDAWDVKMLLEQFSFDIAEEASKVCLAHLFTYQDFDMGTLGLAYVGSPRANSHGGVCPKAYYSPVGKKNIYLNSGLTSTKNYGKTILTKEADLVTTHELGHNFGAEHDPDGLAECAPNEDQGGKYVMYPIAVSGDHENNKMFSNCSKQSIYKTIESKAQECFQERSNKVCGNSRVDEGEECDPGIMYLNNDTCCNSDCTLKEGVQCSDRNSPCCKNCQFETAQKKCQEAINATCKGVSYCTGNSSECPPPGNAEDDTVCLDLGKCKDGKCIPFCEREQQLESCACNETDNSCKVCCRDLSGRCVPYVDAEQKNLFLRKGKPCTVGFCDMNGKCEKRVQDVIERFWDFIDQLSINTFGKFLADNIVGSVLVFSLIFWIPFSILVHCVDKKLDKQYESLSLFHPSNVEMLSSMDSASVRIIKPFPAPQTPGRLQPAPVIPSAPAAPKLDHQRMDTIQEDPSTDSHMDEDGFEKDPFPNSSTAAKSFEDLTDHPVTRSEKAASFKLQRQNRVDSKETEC
Sequence of UniProt Q6P1M9 (Q6P1M9 whole entry, looked up): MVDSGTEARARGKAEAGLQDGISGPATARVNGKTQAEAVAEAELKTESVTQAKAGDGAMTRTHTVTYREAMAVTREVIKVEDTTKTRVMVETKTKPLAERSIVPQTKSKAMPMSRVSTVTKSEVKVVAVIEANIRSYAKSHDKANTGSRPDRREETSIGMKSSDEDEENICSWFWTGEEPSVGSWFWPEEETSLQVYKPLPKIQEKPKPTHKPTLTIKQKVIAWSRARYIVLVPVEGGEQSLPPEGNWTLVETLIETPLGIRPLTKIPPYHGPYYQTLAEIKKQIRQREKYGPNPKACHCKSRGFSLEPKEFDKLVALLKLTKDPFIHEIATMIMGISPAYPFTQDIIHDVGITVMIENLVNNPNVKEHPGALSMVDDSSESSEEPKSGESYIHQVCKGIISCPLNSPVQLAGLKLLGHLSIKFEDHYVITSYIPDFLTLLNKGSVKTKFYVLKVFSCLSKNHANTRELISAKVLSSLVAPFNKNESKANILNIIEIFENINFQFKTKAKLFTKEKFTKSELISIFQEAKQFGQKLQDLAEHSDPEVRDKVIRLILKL
Sequence of UniProt Q04771 (Q04771 whole entry, looked up): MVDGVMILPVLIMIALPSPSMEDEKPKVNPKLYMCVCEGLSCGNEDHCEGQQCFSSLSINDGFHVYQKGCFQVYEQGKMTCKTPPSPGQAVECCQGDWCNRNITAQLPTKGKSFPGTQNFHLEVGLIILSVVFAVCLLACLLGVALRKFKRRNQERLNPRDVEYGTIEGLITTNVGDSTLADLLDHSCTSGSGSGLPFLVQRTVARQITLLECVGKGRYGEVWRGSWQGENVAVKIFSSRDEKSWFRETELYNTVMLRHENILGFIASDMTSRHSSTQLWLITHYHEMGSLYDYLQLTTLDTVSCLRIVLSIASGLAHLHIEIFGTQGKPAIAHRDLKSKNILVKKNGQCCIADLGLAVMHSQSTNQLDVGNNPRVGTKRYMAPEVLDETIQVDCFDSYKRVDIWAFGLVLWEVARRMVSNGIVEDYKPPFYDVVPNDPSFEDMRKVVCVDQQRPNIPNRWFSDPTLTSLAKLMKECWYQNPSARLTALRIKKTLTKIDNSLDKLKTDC
Sequence of UniProt Q9P1F3 (Q9P1F3 whole entry, looked up): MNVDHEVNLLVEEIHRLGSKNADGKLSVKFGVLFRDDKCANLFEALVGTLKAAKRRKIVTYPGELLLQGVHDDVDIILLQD

Target | log2 fold change
ALDH18A1 isoform 2 (UniProt P54886) | 0.088 (inactive)
ACIN1 (UniProt E7EQT4) | -0.021 (inactive)
ANKRD40 (UniProt Q6AI12) | -0.171 (inactive)
ABRACL (UniProt Q9P1F3) | -0.239 (inactive)
ADD1 isoform 4 (UniProt P35611) | 0.029 (inactive)
ANKRD10 (UniProt Q9NXR5) | -0.052 (inactive)
ACVR1 (UniProt Q04771) | -0.015 (inactive)
ALDH3A1 (UniProt P30838) | -0.061 (inactive)
ALKBH1 (UniProt Q13686) | 0.014 (inactive)
ANXA2 (UniProt H0YL33) | 0.044 (inactive)
ALG3 (UniProt Q92685) | -0.104 (inactive)
ADAM17 (UniProt P78536) | 0.024 (inactive)
ABCA3 (UniProt Q99758) | 0.061 (inactive)
ARL13B (UniProt Q3SXY8) | 0.014 (inactive)
ARHGEF2 (UniProt V9GYF0) | 0.11 (inactive)
ABCC5 (UniProt O15440) | -0.045 (inactive)
ANKRD30B (UniProt Q9BXX2) | 0.087 (inactive)
ANXA5 (UniProt P08758) | -0.028 (inactive)
ANXA13 isoform 2 (UniProt P27216) | -0.116 (inactive)
ABL1 isoform 2 (UniProt P00519) | 0.004 (inactive)
ALKBH7 (UniProt Q9BT30) | 0.091 (inactive)
ARMCX5 (UniProt Q6P1M9) | -0.114 (inactive)

Compound: Cc1cc(Nc2cc(CN3CCOCC3)c3nc(C)c(Cc4ccc(Cl)cc4F)n3n2)n[nH]1 [gandotinib]
Assay: as above
Summary of the method: as §1

Target | log2 fold change
ACIN1 (UniProt E7EQT4) | 0.047 (inactive)
ANKRD40 (UniProt Q6AI12) | -0.032 (inactive)
ABRACL (UniProt Q9P1F3) | -0.003 (inactive)
ADD1 isoform 4 (UniProt P35611) | 0.556 (inactive)
ANKRD10 (UniProt Q9NXR5) | -0.088 (inactive)
ACVR1 (UniProt Q04771) | 0.643 (inactive)
ALDH3A1 (UniProt P30838) | 0.569 (inactive)
ALKBH1 (UniProt Q13686) | 0 (inactive)
ANP32E isoform 3 (UniProt Q9BTT0) | 0.213 (inactive)
ANXA2 (UniProt H0YL33) | -0.163 (inactive)
ACAT1, A0A5F9ZHJ0 | -0.075 (inactive)
ALG3 (UniProt Q92685) | 0 (inactive)
AGPAT2 (UniProt O15120) | -0.145 (inactive)
ALG13 isoform 2 (UniProt Q9NP73) | -0.088 (inactive)
ADAM17 (UniProt P78536) | 0.054 (inactive)
ABCA3 (UniProt Q99758) | 0.113 (inactive)
ARL13B (UniProt Q3SXY8) | -0.23 (inactive)
ACYP2 (UniProt P14621) | -0.076 (inactive)
AGGF1 (UniProt Q8N302) | 0.139 (inactive)
AMDHD2 (UniProt Q9Y303) | -0.015 (inactive)
ACLY isoform 2 (UniProt P53396) | 0.323 (inactive)
ANKRD44 isoform 2 (UniProt Q8N8A2) | 0.465 (inactive)
ABCC5 (UniProt O15440) | 0.043 (inactive)
ANKRD30B (UniProt Q9BXX2) | 0.337 (inactive)
AP3D1 isoform 2 (UniProt O14617) | -0.429 (inactive)
ANXA5 (UniProt P08758) | -0.119 (inactive)
ANXA13 isoform 2 (UniProt P27216) | 0.545 (active)
ABL1 isoform 2 (UniProt P00519) | -0.04 (inactive)
ALKBH7 (UniProt Q9BT30) | 0.08 (inactive)
ARMCX5 (UniProt Q6P1M9) | 0.001 (inactive)
